Consider 14 compounds from ChEMBL document CHEMBL1157539, “Thousands of chemical starting points for antimalarial lead identification” (Nature, 2010).

SMILES strings stand for the structures.

For this assay, the system named is Plasmodium falciparum. As to the kind of experiment: GSK_TCMDC: Inhibition of Plasmodium falciparum 3D7 in whole red blood cells, using parasite LDH activity as an index of growth. Test compounds present at 2uM. It is filed as functional.
The term Inhibition denotes the percentage by which the read-out fell short of the control. A low value points to a response near the control. Regarding `NC1CCN(CCNCc2cccc(-c3ccc(-c4nc5cc(F)ccc5[nH]4)cc3)c2)C1.O=C(O)C(F)(F)F` (centres undefined), the Inhibition was 99%. The value for `O=C(/C=C/c1ccc(Cl)c(Cl)c1)NCCCCCN1CCC(NC(=O)NCCc2ccccc2)CC1` was 100%; that for `Cc1nc(N)nc(N)c1OCc1ccc(Cl)c(Cl)c1.Cl` was 97%; that for `CN1CCN(c2ccc(Nc3ncc(Cl)c(Nc4cccnc4C(N)=O)n3)cc2)CC1.Cl` was 95%. In turn, `O=C(/C=C/C=C/c1ccccc1)NCCCCCN1CCC(c2c[nH]c3ccccc23)CC1` registered an Inhibition of 85%. The value for `O=S(=O)(Nc1cccc(CCN2CCC(N3CCCCC3)CC2)c1)c1ccc(-c2ccccc2)cc1` was 100%; that for `COc1cc2c(cc1C(F)(F)F)N(C(=O)Nc1cc(OC(F)(F)F)cc(-c3cccnc3)c1)CC2` was 100%; that for `CC(=O)c1ccc(Nc2c(C(N)=O)cnc3cc(-c4c(C)noc4C)ccc23)cc1` was 99%. To `O=C(Nc1ccc2c(c1)CCN2C1CCN(Cc2cccc3cc[nH]c23)C1)c1ccco1` (centres undefined) belongs 88%. The value for `O=C(Nc1ccc(Cl)c(Cl)c1)N[C@H]1CCN(CCCCCNC(=O)C2CC2c2ccc(Cl)c(Cl)c2)C1` (some centres undefined) was 93%; that for `O=C(Nc1ccc(C(F)(F)F)cc1)NC1CCN(c2ccnc3ccccc23)CC1.O=C(O)C(F)(F)F` was 100%. For `Oc1ccccc1CN1CCC2(CCCN(Cc3ccccc3F)C2)C1` (centres undefined), the Inhibition was 98%. Turning to `NC(=O)c1cccc(CN2Cc3ccccc3OC3(CCN(Cc4c[nH]c5cnccc45)CC3)C2)c1.O=C(O)C(F)(F)F`, the Inhibition amounted to 94%. To `NC(=O)c1cccc(C(=O)Nc2cccc(-c3ccc(-c4nc5cc(C(F)(F)F)ccc5[nH]4)cc3)c2)c1` belongs 100%.
